Numbering of substitutions follows the chain as printed.
What was measured:
Experiment in all cases: PBM; 200 nM protein, PBS
Conditions in all cases: dsDNA, one strand shown
SIX6 [1] = target: T1, SIX6 (Homo sapiens, UniProt O95475 114-200, L167I)
T1 sequence: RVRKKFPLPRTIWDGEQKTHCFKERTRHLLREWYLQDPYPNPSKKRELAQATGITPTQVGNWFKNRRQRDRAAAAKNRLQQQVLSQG

SIX6 [2] = target: T2, SIX6 (Homo sapiens, UniProt O95475 114-200, L143V)
T2 sequence: T1 sequence with L30V, I54L

SIX6 [3] = target: T3, SIX6 (Homo sapiens, UniProt O95475 114-200, H141N)
T3 sequence: T1 sequence with H28N, I54L

SIX6 [4] = target: T4, SIX6 (Homo sapiens, UniProt O95475 114-200, T165P)
T4 sequence: T1 sequence with T52P, I54L

SIX6 [5] = target: T5, SIX6 (Homo sapiens, UniProt O95475 114-200, L167M)
T5 sequence: T1 sequence with I54M

SIX6 [6] = target: T6, SIX6 (Homo sapiens, UniProt O95475 114-200, L143M)
T6 sequence: T1 sequence with L30M, I54L

SIX6 [7] = target: T7, SIX6 (Homo sapiens, UniProt O95475 114-200, L143I)
T7 sequence: T1 sequence with L30I, I54L

SIX6 [8] = target: T8, SIX6 (Homo sapiens, UniProt O95475 114-200, T165G)
T8 sequence: T1 sequence with T52G, I54L

SIX6 [9] = target: T9, SIX6 (Homo sapiens, UniProt O95475 114-200, T139Q)
T9 sequence: T1 sequence with T26Q, I54L

SIX6 [10] = target: T10, SIX6 (Homo sapiens, UniProt O95475 114-200, T165A)
T10 sequence: T1 sequence with T52A, I54L

SIX6 [11] = target: T11, SIX6 (Homo sapiens, UniProt O95475 114-200, L167V)
T11 sequence: T1 sequence with I54V

SIX6 [12] = target: T12, SIX6 (Homo sapiens, UniProt O95475 114-200)
T12 sequence: T1 sequence with I54L

SIX6 [13] = target: T13, SIX6 (Homo sapiens, UniProt O95475 114-200, T165I)
T13 sequence: T1 sequence with T52I, I54L

Row | Sequence | binding signal (SIX6 [1]) | binding signal (SIX6 [2]) | binding signal (SIX6 [3]) | binding signal (SIX6 [4]) | binding signal (SIX6 [5]) | binding signal (SIX6 [6]) | binding signal (SIX6 [7]) | binding signal (SIX6 [8]) | binding signal (SIX6 [9]) | binding signal (SIX6 [10]) | binding signal (SIX6 [11]) | binding signal (SIX6 [12]) | binding signal (SIX6 [13])
1 | CAGGACCG | 9.24 upbm affinity estimate (log intensity, higher = more binding, comparable within an allelic series) | 9.05 upbm affinity estimate (log intensity, higher = more binding, comparable within an allelic series) | 9.24 upbm affinity estimate (log intensity, higher = more binding, comparable within an allelic series) | 9.18 upbm affinity estimate (log intensity, higher = more binding, comparable within an allelic series) | 9.01 upbm affinity estimate (log intensity, higher = more binding, comparable within an allelic series) | 9.2 upbm affinity estimate (log intensity, higher = more binding, comparable within an allelic series) | 9.14 upbm affinity estimate (log intensity, higher = more binding, comparable within an allelic series) | 9.28 upbm affinity estimate (log intensity, higher = more binding, comparable within an allelic series) | 9.23 upbm affinity estimate (log intensity, higher = more binding, comparable within an allelic series) | 9.16 upbm affinity estimate (log intensity, higher = more binding, comparable within an allelic series) | 9.19 upbm affinity estimate (log intensity, higher = more binding, comparable within an allelic series) | 9.17 upbm affinity estimate (log intensity, higher = more binding, comparable within an allelic series) | 9.13 upbm affinity estimate (log intensity, higher = more binding, comparable within an allelic series)
2 | CCATATAC | 10.3 upbm affinity estimate (log intensity, higher = more binding, comparable within an allelic series) | 10.1 upbm affinity estimate (log intensity, higher = more binding, comparable within an allelic series) | 10.3 upbm affinity estimate (log intensity, higher = more binding, comparable within an allelic series) | 9.82 upbm affinity estimate (log intensity, higher = more binding, comparable within an allelic series) | 10.3 upbm affinity estimate (log intensity, higher = more binding, comparable within an allelic series) | 10.4 upbm affinity estimate (log intensity, higher = more binding, comparable within an allelic series) | 10.1 upbm affinity estimate (log intensity, higher = more binding, comparable within an allelic series) | 10.4 upbm affinity estimate (log intensity, higher = more binding, comparable within an allelic series) | 10.5 upbm affinity estimate (log intensity, higher = more binding, comparable within an allelic series) | 10.3 upbm affinity estimate (log intensity, higher = more binding, comparable within an allelic series) | 10.2 upbm affinity estimate (log intensity, higher = more binding, comparable within an allelic series) | 10.4 upbm affinity estimate (log intensity, higher = more binding, comparable within an allelic series) | 10.3 upbm affinity estimate (log intensity, higher = more binding, comparable within an allelic series)
3 | ATGGTATC | 11 upbm affinity estimate (log intensity, higher = more binding, comparable within an allelic series) | 10.3 upbm affinity estimate (log intensity, higher = more binding, comparable within an allelic series) | 11 upbm affinity estimate (log intensity, higher = more binding, comparable within an allelic series) | 9.62 upbm affinity estimate (log intensity, higher = more binding, comparable within an allelic series) | 10.6 upbm affinity estimate (log intensity, higher = more binding, comparable within an allelic series) | 10.7 upbm affinity estimate (log intensity, higher = more binding, comparable within an allelic series) | 10.4 upbm affinity estimate (log intensity, higher = more binding, comparable within an allelic series) | 11.1 upbm affinity estimate (log intensity, higher = more binding, comparable within an allelic series) | 11.2 upbm affinity estimate (log intensity, higher = more binding, comparable within an allelic series) | 10.9 upbm affinity estimate (log intensity, higher = more binding, comparable within an allelic series) | 10.8 upbm affinity estimate (log intensity, higher = more binding, comparable within an allelic series) | 10.9 upbm affinity estimate (log intensity, higher = more binding, comparable within an allelic series) | 10.8 upbm affinity estimate (log intensity, higher = more binding, comparable within an allelic series)
